The values below come from the supplement of paper PMC10037445.

In all, about 2,900 compounds were measured (“NF-kB SEAP reporter activity, fold change vs agonist alone”: median about 0.99, highest 2% from about 2.6 on). The sample as a whole holds a higher share of the highest values than the screen did.

Test [1] concerns RAW-Dual. Put plainly: NF-kB SEAP reporter activity, fold change vs agonist alone; cytotoxicity flag (confluency mask): not cytotoxic; higher = enhanced NF-kB activity. In a few lines: (§1)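 RAW-Dual macrophages (50,000 cells/well in DMEM, 384-well plates) received 50 nL of library stock by pin tool, then a PRR agonist 1 h later, and were kept at 37 °C, 5% CO2. After 20 hours, supernatant was read for IRF by QuantiLuc luminescence and for NF-κB by QuantiBlue absorbance at 620 nm. Reporter activity is fold change over agonist-alone wells. Cytotoxic wells had IncuCyte confluency below 70% of agonist controls in both mask sets.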

For test [2], the system named is RAW-Dual. Put plainly: NF-kB SEAP reporter activity, fold change vs agonist alone; higher = enhanced NF-kB activity. The note with it: cytotoxicity flag (confluency mask): not cytotoxic. An outline of the steps: as §1
Setting [3] is: agonist: ODN 1826 (TLR9) 0.5 ug/mL.
Setting [4] is: agonist: Pam2CSK4 (TLR2/6) 0.1 ug/mL.
The mark [5] stands for this setting: agonist: Pam3CSK4 (TLR2/1) 0.1 ug/mL.
Setting [6] is: library stock concentration (final ~1000-fold dilution): 10 mM, agonist: Imiquimod (TLR7) […].
The mark [7] stands for this setting: library stock concentration (final ~1000-fold dilution): 10 mM, agonist: MPLA (TLR4) […].

With `CCOc1cc(C(CS(C)(=O)=O)N2C(=O)c3cccc(NC(C)=O)c3C2=O)ccc1OC` (stereo not given) (library stock concentration (final ~1000-fold dilution): 10 mM), the “NF-kB SEAP reporter activity” value in test [1] (agonist: LPS (TLR4) 0.1 ug/mL) came out at 1.59; in test [1] (setting [3]), 1.87; in test [1] (setting [4]), 1.47; in test [1] (setting [5]), 1.72.

Regarding `CCOc1cc(C(CS(C)(=O)=O)N2C(=O)c3cccc(NC(C)=O)c3C2=O)ccc1OC` (stereo not given), the “NF-kB SEAP reporter activity” value was found to be 1.12 in test [2] (setting [6]) and 1.26 in test [2] (setting [7]).

In the case of `N=C(N)NCCCC(N)C(=O)NCC(=O)NC(CC(=O)O)C(=O)O` (stereo not given), the “NF-kB SEAP reporter activity” value in test [2] (library stock concentration (final ~1000-fold dilution): 10 mM water, agonist: Imiquimod (TLR7) […]) worked out at 0.924; in test [2] (library stock concentration (final ~1000-fold dilution): 10 mM water, agonist: MPLA (TLR4) […]) it was 1.06.

Consider `N=C(N)NCCCC(N)C(=O)NCC(=O)NC(CC(=O)O)C(=O)O` (stereo not given) (library stock concentration (final ~1000-fold dilution): 10 mM water), for which the “NF-kB SEAP reporter activity” value in test [1] (agonist: LPS (TLR4) 0.1 ug/mL) turned out to be 1.41; in test [1] (setting [3]) it was 1.14; in test [1] (setting [4]), 1.2; in test [1] (setting [5]), 0.993.

For the molecule `[O-][n+]1cccc(-c2nc3c(Cl)cccc3cc2C(Nc2ncnc3cccnc23)C(F)(F)F)c1` (stereo not given), the results for the “NF-kB SEAP reporter activity” value in test [2] (setting [6]) and in test [2] (setting [7]) were 0.648 and 1.56, respectively.

With `[O-][n+]1cccc(-c2nc3c(Cl)cccc3cc2C(Nc2ncnc3cccnc23)C(F)(F)F)c1` (stereo not given) (library stock concentration (final ~1000-fold dilution): 10 mM), the “NF-kB SEAP reporter activity” value was 2.33 in test [1] (agonist: LPS (TLR4) 0.1 ug/mL), 1.3 in test [1] (setting [3]), 0.992 in test [1] (setting [4]) and 1.38 in test [1] (setting [5]).

On to `CC(C)=CC(C)C[C@](C)(O[C@@H]1O[C@H](CO)[C@@H](O)[C@H](O)[C@H]1O)[C@H]1CC[C@]2(C)C3CCC4C(C)(C)C(O[C@@H]5O[C@H](CO)[C@@H](O)[C@H](O)[C@H]5O[C@@H]5O[C@H](CO)[C@@H](O)[C@H](O)[C@H]5O)CC[C@]4(C)C3C[C@H](O)[C@@H]12` (stereo not given in full) (library stock concentration (final ~1000-fold dilution): 10 mM), for which the “NF-kB SEAP reporter activity” value was found to be 1.18 in test [1] (agonist: LPS (TLR4) 0.1 ug/mL), 1.06 in test [1] (setting [3]), 1.04 in test [1] (setting [4]) and 1.04 in test [1] (setting [5]).

As for `CC(C)=CC(C)C[C@](C)(O[C@@H]1O[C@H](CO)[C@@H](O)[C@H](O)[C@H]1O)[C@H]1CC[C@]2(C)C3CCC4C(C)(C)C(O[C@@H]5O[C@H](CO)[C@@H](O)[C@H](O)[C@H]5O[C@@H]5O[C@H](CO)[C@@H](O)[C@H](O)[C@H]5O)CC[C@]4(C)C3C[C@H](O)[C@@H]12` (stereo not given in full), the “NF-kB SEAP reporter activity” value in test [2] (setting [6]) amounted to 0.936; in test [2] (setting [7]), 1.05.

With `COc1cc(CCC(=O)CC(O)CCc2ccc(O)c(OC)c2)ccc1O` (stereo not given), the “NF-kB SEAP reporter activity” value in test [2] (setting [6]) is 1.04; in test [2] (setting [7]), 1.1.

Regarding `COc1cc(CCC(=O)CC(O)CCc2ccc(O)c(OC)c2)ccc1O` (stereo not given) (library stock concentration (final ~1000-fold dilution): 10 mM), the “NF-kB SEAP reporter activity” value in test [1] (agonist: LPS (TLR4) 0.1 ug/mL) amounted to 1.4; in test [1] (setting [3]) it was 1.07; in test [1] (setting [4]) it was 0.979; in test [1] (setting [5]) it was 1.25.

On to `COC(=O)C1=C(C)NC(C)=C(C(=O)OC2CCCN(Cc3ccccc3)C2)C1c1cccc([N+](=O)[O-])c1.Cl` (stereo not given), for which the “NF-kB SEAP reporter activity” value in test [2] (setting [6]) amounted to 0.718; in test [2] (setting [7]), 0.978.

Turning to `COC(=O)C1=C(C)NC(C)=C(C(=O)OC2CCCN(Cc3ccccc3)C2)C1c1cccc([N+](=O)[O-])c1.Cl` (stereo not given) (library stock concentration (final ~1000-fold dilution): 10 mM), the “NF-kB SEAP reporter activity” value was 1.22 in test [1] (agonist: LPS (TLR4) 0.1 ug/mL), 0.381 in test [1] (setting [3]), 0.365 in test [1] (setting [4]) and 0.368 in test [1] (setting [5]).

`OCCn1cc(-c2ccc3c(c2)CC/C3=N\O)c(-c2ccncc2)n1`: the “NF-kB SEAP reporter activity” value in test [2] (setting [6]) is 1.65; in test [2] (setting [7]), 1.57.

On to `OCCn1cc(-c2ccc3c(c2)CC/C3=N\O)c(-c2ccncc2)n1` (library stock concentration (final ~1000-fold dilution): 10 mM), for which the “NF-kB SEAP reporter activity” value in test [1] (agonist: LPS (TLR4) 0.1 ug/mL) was determined as 2.47; in test [1] (setting [3]), 1.5; in test [1] (setting [4]) it was 1.34; in test [1] (setting [5]), 2.22.

Regarding `CN(C)CCOc1ccc(-c2nc(-c3ccncc3)c(-c3ccc4c(c3)CC/C4=N\O)[nH]2)cc1`, the figures for the “NF-kB SEAP reporter activity” value in test [2] (setting [6]) and in test [2] (setting [7]) were 0.946 and 1.02, respectively.

As for `CN(C)CCOc1ccc(-c2nc(-c3ccncc3)c(-c3ccc4c(c3)CC/C4=N\O)[nH]2)cc1` (library stock concentration (final ~1000-fold dilution): 10 mM), the “NF-kB SEAP reporter activity” value in test [1] (agonist: LPS (TLR4) 0.1 ug/mL) turned out to be 5; in test [1] (setting [3]) it was 0.964; in test [1] (setting [4]), 1.49; in test [1] (setting [5]), 0.882.

Regarding `CS(=O)(=O)c1ccc(Oc2cc(F)cc(C#N)c2)c2c1C(O)C(F)(F)C2` (stereo not given) (library stock concentration (final ~1000-fold dilution): 10 mM), the “NF-kB SEAP reporter activity” value in test [1] (agonist: LPS (TLR4) 0.1 ug/mL) came to 1.07; in test [1] (setting [3]), 1.35; in test [1] (setting [4]), 1.01; in test [1] (setting [5]) it was 1.2.

Take `CCCCN(Cc1ccc(C(=O)NO)cc1)C(=O)Nc1ccccc1`: the “NF-kB SEAP reporter activity” value is 1.52 in test [2] (setting [6]) and 2.9 in test [2] (setting [7]).

Regarding `COc1ccccc1N1CCN(CC(O)COc2cccc3ccccc23)CC1.Cl.Cl` (stereo not given), the results for the “NF-kB SEAP reporter activity” value in test [2] (setting [6]) and in test [2] (setting [7]) were 1.01 and 0.766, respectively.

For the molecule `COc1cc(C(=O)N(CCCc2ccccc2)Cc2ccc(CC(=O)O)cc2)cc(OC)c1C`, the “NF-kB SEAP reporter activity” value in test [2] (setting [6]) turned out to be 1.1; in test [2] (setting [7]), 1.11.

As for `O=C(NO)c1ccc(CC(=O)N(CCO)c2ccccc2)cc1` (library stock concentration (final ~1000-fold dilution): 10 mM), the “NF-kB SEAP reporter activity” value in test [1] (agonist: LPS (TLR4) 0.1 ug/mL) is 1.94; in test [1] (setting [3]), 1.74; in test [1] (setting [4]), 0.801; in test [1] (setting [5]), 1.21.

As for `CS(=O)(=O)c1ccc(Oc2cc(F)cc(C#N)c2)c2c1C(O)C(F)(F)C2` (stereo not given), the entries for the “NF-kB SEAP reporter activity” value in test [2] (setting [6]) and in test [2] (setting [7]) were 1.03 and 1.16, respectively.

With `COc1ccc(CCNCC(O)COc2cccc(C)c2)cc1OC.Cl` (stereo not given), in test [2] (setting [7]), the “NF-kB SEAP reporter activity” value was 1.06.

Turning to `COc1ccc(CCNCC(O)COc2cccc(C)c2)cc1OC.Cl` (stereo not given) (library stock concentration (final ~1000-fold dilution): 10 mM), the “NF-kB SEAP reporter activity” value was 1.02 in test [1] (agonist: LPS (TLR4) 0.1 ug/mL), 0.846 in test [1] (setting [3]), 0.999 in test [1] (setting [4]) and 1.08 in test [1] (setting [5]).

With `COc1ccccc1N1CCN(CC(O)COc2cccc3ccccc23)CC1.Cl.Cl` (stereo not given) (library stock concentration (final ~1000-fold dilution): 10 mM), the “NF-kB SEAP reporter activity” value in test [1] (agonist: LPS (TLR4) 0.1 ug/mL) is 0.815; in test [1] (setting [3]) it was 0.929; in test [1] (setting [4]), 0.819; in test [1] (setting [5]), 0.805.

In the case of `O=C(NO)c1ccc(CC(=O)N(CCO)c2ccccc2)cc1`, the “NF-kB SEAP reporter activity” value in test [2] (setting [6]) amounted to 1.15; in test [2] (setting [7]), 1.79.
